This note sets out measurements from PubChem BioAssay AID492967 (ICCB-Longwood Screening Facility, Harvard Medical School, 2010).

Several values for one entry are separate records, joined by “and”; a condition that tells them apart may be missing. Identical values can stand only once. Screen size: about 140,000 compounds; about 320 (0.23%) were called active. Cut-off read from the data, not from the text of the source: active = z-score mostly below about -2.9 (no sharp cut-off); inactive = mostly above about -1.9. The sample as a whole holds a higher share of actives than the screen did. Some structures have more than one record in an assay (separate samples or runs), and their calls can disagree.

This assay relates to CapD gamma-glutamyltranspeptidase (Bacillus anthracis Ames Ancestor). The assay can be described thus: inhibition of CapD gamma-glutamyltranspeptidase – biochemical, fluorescence intensity, primary screen (AID 492967). The note with it: purified CapD enzyme, fluorescence intensity read-out; stronger effect = lower value.
In the case of `O=C(Oc1ccc(C=Nc2cccc(Br)c2)cc1)c1ccccn1`, the z-score was -0.36 (inactive).
Take `Cc1ccc(S(=O)(=O)c2cnc(SCC(=O)N3CCCc4ccccc43)[nH]c2=O)cc1`: the z-score is -0.55 (inactive).
In the case of `CC(NC(=O)Cn1nc(-c2ccc(Cl)cc2)c2ccccc2c1=O)c1ccccc1` (centres undefined), the z-score was -0.405 (inactive).
Take `CN(CC(=O)O)S(=O)(=O)c1ccc2oc3ccccc3c2c1`: the z-score was 0.355 (inactive).
For `CC(C)Oc1ccccc1Oc1ccc([N+](=O)[O-])cn1`, the z-score was -0.145 (inactive).
Consider `Cc1cc(=O)oc2c3c(ccc12)OCN(c1ccccc1Cl)C3`, for which the z-score was 21.1 (inactive).
On to `CCN(c1ccccc1)S(=O)(=O)c1cc2c(cc1C)n(C)c(=O)c(=O)n2C`, for which the z-score is 4.49 (inactive).
As to `N#CCC1NCCc2ccccc21` (centres undefined), the z-score is -2.33 (inactive).
The figure for `O=C(O)c1cc2cccnc2nc1C(F)(F)F` is -0.285 (inactive); for `FC(F)(F)c1cccc(N2CCN(C(=S)Nc3ccccc3)CC2)c1` it is -0.215 (inactive).
Next, `COc1ccc2oc(=O)c(C(=O)O)cc2c1`: 31.1 (inactive); `Cc1ccc2c(c1)c1c3n2CCN(S(C)(=O)=O)C3CCC1` (centres undefined): 0.19 (inactive).
Next, `CCOC(=O)C1=CN(Cc2ccc(OC)cc2)C=C(C(=O)OCC)C1c1cc(Br)c(OCC)c(OC)c1`: 22.1 (inactive).
Regarding `CCN1C(=O)/C(=C2/Sc3ccccc3N2CCCS(=O)(=O)O)SC1=S`, the z-score is -3.94 (active).
Next, `COc1ccc(C(=O)OC2CC(C)=CCC3(C)CCC(O)(C(C)C)C23)cc1O` (centres undefined): -0.385 (inactive).
On to `COc1ccccc1N1CCN(c2ncnc3sc(C(=O)Nc4ccc5c(c4)OCCO5)c(C)c23)CC1`, for which the z-score was -0.055 (inactive).
The figure for `Cc1ccccc1C(=O)N1CCc2c([nH]c3ccccc23)C1` is 0.37 (inactive); for `C=C1Cn2c(nnc2-c2ccc(Br)cc2)S1` it is 0.32 (inactive); for `Cc1nc2ccccc2n1CC1CC1(Cl)Cl` (centres undefined) it is -0.66 (inactive).
Take `Nc1c(C(=O)O)noc1C(=O)c1ccccc1`: the z-score is 2.44 (inactive).
In the case of `COc1ccc(C(Nc2ncnc3c2ncn3C2CC=C(CO)CC2)(c2ccccc2)c2ccccc2)cc1` (centres undefined), the z-score was -0.275 (inactive).
The figure for `CCN(CC)C(=O)Cn1ncc2c3ccccc3n(Cc3ccccc3)c2c1=O` is 2.73 (inactive).
Take `CC1CCN(c2nc3nonc3nc2Nc2cccc(Br)c2)CC1`: the z-score was 0.265 (inactive).
The figure for `Cc1ccc(Oc2cc(Oc3ccc(C)cc3)c3noc4c3c2C(=O)c2ccccc2-4)cc1` is 0.03 (inactive).
Turning to `O=C1c2ccccc2C(=O)N1CC1c2ccccc2CCN1S(=O)(=O)c1cccc2nsnc12` (centres undefined), the z-score was -0.52 (inactive).
Next, `N#CC(=C1C(=O)c2ccccc2C1=O)c1nc2ccccc2[nH]1`: -4.36 (active); `Cn1cc(CC(=O)Nc2ccccc2)c2ccccc21`: -0.8 (inactive).
Next, `O=[N+]([O-])c1cccc(C2(O)CN(c3ccc(Cl)cc3)C3=[N+]2CCCS3)c1` (centres undefined): 0.185 (inactive); `CC1(C)OCC([C@H]2O[C@@H]3OC(C)(C)OC3C2OC(=O)Nc2ccc(Cc3ccc(NC(=O)OC4C5OC(C)(C)O[C@H]5O[C@@H]4C4COC(C)(C)O4)cc3)cc2)O1` (some centres undefined): -0.275 (inactive); `Cc1c(Cl)cccc1N=C1NC(=O)/C(=C/c2ccco2)S1`: -1 (inactive).
For `O=C(c1ccco1)N1CCN(Cc2cccc(C(F)(F)F)c2)CC1`, the z-score was 0.64 (inactive).
Take `CCc1ccc(NC(=O)Cc2csc(C)n2)cc1`: the z-score was -0.185 (inactive).
Next, `Cc1cccc(NC(=O)N(C)C)c1`: 0.275 (inactive); `COc1ccc2nc3oc(C(=O)NC4CC4)cc3cc2c1`: 3.45 (inactive); `O=C(CN1CCN(c2ccc([N+](=O)[O-])cn2)CC1)Nc1ccc2c(c1)OCO2`: -0.23 (inactive).
Next, `O=C1/C(=C/c2ccc(Br)cc2)C=C(c2ccccc2)N1c1ccccc1Br`: -0.72 (inactive).
With `O=c1c(-c2cc3ccccc3o2)[n+]([O-])c2ccccc2n1O`, the z-score was 2.82 (inactive).
The figure for `O=C(Cn1c2ccccc2c(=O)c2cc(Cl)ccc21)Nc1ccc(OCc2ccccc2)cc1` is 0.395 (inactive); for `CC(Oc1ccc(OC(C)C(=O)/C=C/N(C)C)cc1)C(=O)/C=C/N(C)C` (centres undefined) it is -1.18 (inactive); for `N#C/C(=C\C=C\c1ccccc1)c1nc2ccccc2[nH]1` it is 2.54 (inactive).
Next, `CC(C)(C)c1ccc(S(=O)(=O)Nc2ccc3c(c2)N(S(=O)(=O)c2cccc(C(F)(F)F)c2)CC3)cc1`: -0.6 (inactive); `Cc1ccc2cc3cc(C(=O)NCc4ccc(F)cc4)oc3nc2c1`: 50.4 (inactive).
For `COc1ccc(N2CCN(c3ncnc4sc(C(=O)NCc5ccccc5OC)c(C)c34)CC2)cc1`, the z-score was -0.385 (inactive).
Turning to `Cc1ccc2cc(C)c(C)cc2c1`, the z-score was -0.345 (inactive).
For the compound `CC(C)C(=O)N=c1scc(-c2ccccc2)n1-c1ccccc1Cl`, the z-score is 0.04 (inactive).
The figure for `CC1(C)CC(=O)C(=Cc2c[nH]c3ccccc23)C(=O)C1` is -4.71 (active); for `OC(CSCc1ccc(Cl)cc1)(c1ccccc1)c1ccccc1` it is -0.53 (inactive); for `Fc1ccccc1-c1nc(N2CCC3(CC2)OCCO3)c2ccccc2n1` it is -0.275 (inactive).
The figure for `Cc1ccc2nc(N3CC(=O)N(CCc4ccccc4)C(=O)C3)c3nncn3c2c1` is -0.125 (inactive); for `O=C(COC(=O)Cc1ccsc1)Nc1ccccc1C(F)(F)F` it is -1.17 (inactive).
The figure for `Nc1[nH]c(=S)sc1C(=O)Nc1nccs1` is -5.56 (active).
Take `O=C(NCCCN1CCCCC1)c1cc(-c2ccncc2)nc2ccccc12`: the z-score is 0.14 (inactive).
Next, `CCOc1ccc(C(=O)/C(C)=N/O)cc1`: -1.18 (inactive); `COc1ccc(CCNC(=O)c2cn(C)c(=O)c3cc(OC)c(OC)cc23)cc1OC`: 1.5 (inactive); `Cc1ccc(N2CCN(c3ccccc3)CC2)nn1`: -0.315 (inactive).
Take `CC12CCC(C(=O)Nc3ncc(Cl)cc3Cl)(CC1=O)C2(C)C` (centres undefined): the z-score is -1.89 (active).
Next, `CCOC(=O)c1cc2cccc(NC(=O)c3cccc(C(F)(F)F)c3)c2[nH]1`: -0.595 (inactive).
As for `CS(=O)(=O)c1nc2ccccc2[nH]1`, the z-score is 0.005 (inactive).
The figure for `CN(C(=O)Cn1nc(Cc2ccncc2)c2ccccc2c1=O)c1ccccc1` is 5.11 (inactive); for `CC(=O)Nc1ccccc1C(=O)OCC(=O)Nc1nc2ccccc2s1` it is -0.695 (inactive).
The figure for `CCC(C)NC(=O)c1onc(C)c1Cl` (centres undefined) is -0.44 (inactive).
The figure for `CCC(C(=O)Nc1cccc(OC)c1)N1C(=O)CCn2nccc21` (centres undefined) is 0.745 (inactive); for `C=CCn1c(=S)sc2c(=O)[nH]c(C)nc21` it is -5.7 (active).
In the case of `Cc1cc2c(cc1C)CSC(c1cc(Cl)cc(Cl)c1O)SC2`, the z-score was -0.005 (inactive) and -0.385 (inactive).
The figure for `O=C(CC(NCc1ccco1)C(=O)O)Nc1cccc(C(F)(F)F)c1` (centres undefined) is -0.155 (inactive); for `COc1ccc2oc(=O)c(C(=O)NC(C)(C)C)cc2c1` it is 13.9 (inactive); for `CCNC(=O)C(=O)Nc1cccc(C(F)(F)F)c1` it is 0.01 (inactive).
Turning to `CC(C)(C)NC(=S)NNc1c(Cl)cncc1Cl`, the z-score is 0.41 (inactive).
Next, `O=[N+]([O-])c1ccc(-c2ccc(-c3[nH]c(-c4cccc([N+](=O)[O-])c4)nc3-c3ccccc3)cc2)cc1`: 0.025 (inactive).
The figure for `CN(C)C=NC(=O)c1ccc(Oc2ncc(C(F)(F)F)cc2Cl)cc1` is -0.275 (inactive); for `C=CCOC(=O)c1cc(-c2ccc(/C=C3/NC(=S)NC3=O)o2)ccc1Cl` it is 0.96 (inactive); for `COc1ccc([N+](=O)[O-])cc1/C=C1\C(=O)NC(=O)N(c2ccc(Cl)cc2)C1=O` it is -0.64 (inactive).
Next, `O=C(NC(=O)N1CCOCC1)c1ccc(S(=O)(=O)N2CCOCC2)cc1`: 0.605 (inactive); `Clc1ccc(C2N=C(c3cnccn3)NN2)cc1` (centres undefined): -0.935 (inactive).
Consider `O=C(C1CCN(S(=O)(=O)c2ccc3[nH]c4c(c3c2)CCCCC4)CC1)N1CCCC1`, for which the z-score is -0.165 (inactive).
Regarding `CCN1C(=O)/C(=C/c2ccccc2)SC1=S`, the z-score is 0.005 (inactive).
Next, `Cc1cccc(-c2noc(-c3ccc(OC(F)(F)F)cc3)n2)c1`: -0.145 (inactive); `O=C1CC(c2c(Cl)cccc2Cl)c2ccc3ccccc3c2N1` (centres undefined): 0 (inactive); `COCCNC(=O)c1ccc(Cn2c(SCC(=O)NCC3CCCO3)nc3ccc(Br)cc3c2=O)cc1` (centres undefined): -0.085 (inactive).
Next, `O=c1[nH][nH]c(=O)c2c(N=Cc3c[nH]c4ccccc34)cccc12`: 57.4 (inactive); `CCOc1ccc(/C=C2/SC(=S)N(CC(=O)O)C2=O)cc1`: -0.21 (inactive).
Turning to `CC(C)CCOc1ccc(C(=O)C(C)C)cc1`, the z-score was 0.445 (inactive).
The figure for `CC1=C(C(=O)OCCc2ccccc2)C(c2ccccc2C(F)(F)F)NC(=O)N1C` (centres undefined) is -0.495 (inactive).
Consider `O=C(O)c1ccccc1-c1ccccc1C(=O)Nc1nccs1`, for which the z-score is 0.375 (inactive).
For the compound `CCC(C)(C)c1cc2cc(NS(=O)(=O)c3ccccc3)ccc2[nH]1`, the z-score was -0.4 (inactive).
For `COc1ccc(/C=C/C(=O)N2CCN(C(c3ccccc3)c3ccccc3)CC2)cc1OC`, the z-score is 4.64 (inactive).
Next, `CC1CCN(CC(=O)N2c3ccccc3C(C)(c3ccccc3)CC2(C)C)CC1` (centres undefined): 0.18 (inactive).
The figure for `COc1cc2c(C(=O)NCCC(C)C)cn(C)c(=O)c2cc1OC` is 0.63 (inactive).
The figure for `CC(=O)Nc1ccc2c(c1)OCCOCCOCCO2` is -0.015 (inactive).
For the compound `O=C(COc1ccccc1)NCCc1nc2ccccc2n1Cc1ccccc1`, the z-score is -8.12 (active).
As for `CCOC(=O)c1ccc(NC(=O)N2CCC(CN3CCCCCC3)CC2)cc1`, the z-score was -1.43 (inactive).
`Cc1c(NC(=O)c2cccnc2)c(=O)n(-c2ccccc2)n1C`: the z-score is -0.255 (inactive) and -5.24 (active).
The figure for `N#Cc1c(-c2ccccc2)cc(-c2ccccc2)c(C#N)c1N` is 21 (inactive); for `O=c1oc2ccccc2cc1-c1nc(-c2ccc(Cl)cc2)cs1` it is 0.955 (inactive).
